# RORgamma inh = inhibitors of mouse ROR gamma transcriptional activity; P51450; Drosophila S2 Gal4-RORgamma UAS-luciferase reporter, 20 h; Potency, µM (titrated, usually from 53.6 µM), without a hit: at the highest dose activity change, negative = inhibition, most hits filed as inhibitors; 310,000 compounds, 5.4% hits; AID 2551; note: potency is the fitted concentration of half-maximal effect; % is set by controls: 0 for no effect and ±100 for the full control effect; nearly all actives have a fitted effect of over 60% in size
#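 Stable Schneider cell line, Gal4 DNA-binding domain fused to ROR gamma, UAS-luciferase. Cmpd 1 hr RT → CuSO4 700 uM final → 20 hr RT → luciferase reagent 10 min → luminescence.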
# Giardia killer = kills Giardia lamblia. Giardia lamblia trophozoite viability. activity change, % at 7.66 µM, hits read low. 340,000 compounds, 0.15% hits; in the data active = activity change below about -80%; inconclusive = between about -30% and that limit;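 note: parasites exposed to compound for two days anaerobically before the ATP read; % is set by controls: 0 for no effect and ±100 for the full control effect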
#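 Trophozoite viability was measured as ATP-dependent luminescence, read 15-30 min after reagent addition. Before that, parasites at 100 cells/well were exposed to compounds for 48 h, anaerobically, at 37 deg C.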
# Integrin act MD = activates integrin-mediated alleviation for muscular dystrophy. 350,000 compounds, 0.064% hits. AID 624291. alpha7betagal myoblasts, beta-gal FDG fluorescence, 48 h. Potency, µM (titrated, usually from 38.3 µM), for the others: top-dose activation, usual class: activators;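 note: potency is the fitted concentration of half-maximal effect; 100% = response of the positive control SU9516; nearly all actives have a fitted effect of over 60% in size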
#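 alpha7betagal+/- myoblasts (passage 13, 250/well) treated 48 h at 37C with compounds at 1:260 dilution of DMSO stock. Lysed, then beta-galactosidase activity read as FDG fluorescence (ex 480/em 540) after 30 min, with pre-read for autofluorescence.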
# ERG Ets-DNA blk = inhibitors of human ERG Ets domain-DNA interaction. Potency, µM (titrated, usually from 76.9 µM), for inactives: at the top dose FP activity, negative = inhibition, usual class: inhibitors. fluorescence polarization, His-ERG Ets domain / labelled DNA. AID 624246. 370,000 compounds, 0.028% hits. P11308; active = well fitted inhibition curve with a large enough effect in the polarisation, with a control signal flat; inconclusive = small, poorly fitted or top-dose-only effect, or effect the other way, or a change in a side signal; inactive = no such curve, though single readings can be large or run the other way; the % refers to the polarisation;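 note: polarization taken with two DNA probes labelled with fluorescein and Texas red; potency is the fitted concentration of half-maximal effect; % of control where 0% means no effect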
# Target sequence (P11308 whole entry, looked up, the tested form may be a part): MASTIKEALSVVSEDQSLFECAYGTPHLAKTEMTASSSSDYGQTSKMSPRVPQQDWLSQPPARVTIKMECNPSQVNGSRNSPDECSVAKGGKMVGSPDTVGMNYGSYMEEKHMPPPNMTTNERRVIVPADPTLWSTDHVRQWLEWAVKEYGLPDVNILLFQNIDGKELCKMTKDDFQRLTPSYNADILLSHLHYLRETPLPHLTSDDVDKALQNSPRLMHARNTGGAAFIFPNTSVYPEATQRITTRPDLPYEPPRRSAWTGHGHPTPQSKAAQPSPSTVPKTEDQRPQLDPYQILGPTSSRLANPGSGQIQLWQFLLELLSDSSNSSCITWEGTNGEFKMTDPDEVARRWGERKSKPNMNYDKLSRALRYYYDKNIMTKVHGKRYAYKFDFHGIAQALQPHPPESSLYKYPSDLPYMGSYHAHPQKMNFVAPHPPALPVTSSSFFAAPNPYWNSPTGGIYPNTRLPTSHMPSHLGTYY
#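 His-tagged ERG Ets domain (1 uM in the protein solution; 300mM KCl, 50mM Tris-HCl, 1mM EDTA, 1mM DTT, pH 7.5) received compound, then a probe mix of 5 nM fluorescein-DNA and 100nM Texas-615-DNA. Fluorescence polarization was read for both dyes.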
# Gal4-VP16 FLuc = counter-screen for ROR gamma inhibitors: Gal4-VP16 reporter; Drosophila S2 Gal4-VP16 UAS-luciferase, luminescence, 20 h; Potency, µM (series often up to 53.6 µM), inactives show at the highest dose activity, negative = inhibition, hits mostly inhibitors; 310,000 compounds, 3.5% hits; AID 2546;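 note: Gal4-VP16 expression switched on by copper sulfate through the metallothionein promoter; potency is the fitted concentration of half-maximal effect; % is set by controls: 0 for no effect and ±100 for the full control effect; nearly all actives have a fitted effect of over 50% in size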
# * = called active by the depositor; ? = inconclusive; nt = no result given; [ ] = remark or other dose. This excerpt belongs to a sample that is enriched for hits. Unless noted, calls come from the whole dose curve; as a rule, active = well fitted curve in the direction sought with a large enough effect; inconclusive = small, poorly fitted or top-dose-only effect, or another doubt; inactive = no such curve, though single readings can be large; an effect the other way counts as inactive or inconclusive.
SMILES,RORgamma inh,Giardia killer,Integrin act MD,ERG Ets-DNA blk,Gal4-VP16 FLuc
COc1ccc(N2C(=O)CC(Sc3nccc(C)n3)C2=O)c(OC)c1 (centres undefined),nt,nt,-17%,nt,nt
Fc1ccccc1NC(=S)NN(Cc1ccccc1)c1ccccc1,4.5µM*,0,19%,-5%,10µM*
CCOC(=O)Cn1c(=O)n(CC2CCCO2)c2nc(-c3cccc(C)c3)nc(C(N)=O)c21 (centres undefined),nt,nt,nt,1%,nt
COC(=O)c1ccc2c(c1)C(=O)/C(=C/c1ccc(O)cc1)O2,0.22µM*,-4,-14%,10%,1.6µM*
O=S(=O)(c1ccccc1)N1CCN(C(=S)Nc2ccc(F)cc2)CC1,-15%[10 µM],5,-5%,2%,2%
Cc1ccc2cccc(N=Cc3c(C)[nH]n(-c4ccccc4)c3=O)c2n1,1µM*,9,-54%,8%,1µM*
Cc1cc(C)cc(-n2c(C)cc(/C=N/NC(=O)c3ccncc3)c2C)c1,7.1µM*,-8,-6%,1%,-8%[10 µM]
Nc1cccc2nc3ccccc3cc12,14µM*,3,nt,?,?
Cc1cc(NC(=O)CSc2nccn2-c2cccc(Cl)c2)no1,41%,0,-23%,9%,4%
N/C(=N\OC(=O)c1ccc2ccccc2c1)c1ccccn1,4.5µM*,-21,-1%,-18%,7.9µM*
S=c1[nH]ncn1/N=C/c1cccc(Oc2ccccc2)c1,2.8µM*,-16,-29%,-8%,7.1µM*
COc1cc2ccc(NC(C)=O)cc2cc1OC,nt,nt,21%,nt,nt
COc1ccc(NC(=O)N2CC3(CCN(C(=O)c4ccncc4)CC3)C2)cc1,2%,nt,nt,nt,-5%
Cc1ccccc1-c1nc(CN2CCC(C(=O)O)CC2)c(C)o1,-7%,-9,18%,11%,3%
O=C(c1cccnc1)N1N=C(C2CC2)CC1(O)C(F)(F)F (centres undefined),?,-6,16%,3%,-1%[10 µM]
COc1ccccc1CNC(=O)CCCn1c(=O)c2ccccc2n(CC(=O)Nc2c(C)cc(C)cc2C)c1=O,nt,nt,nt,-3%,nt
CC(C1CC2CCC1C2)N1CC(O)=C(c2nc3ccccc3[nH]2)C1=N (centres undefined),8.9µM*,-7,2%,16%,?
COc1ccccc1C(=O)NCC(=O)N=Nc1c(O)n(C(C)C)c2ccccc12,-5%,19,11µM*,2%,2%
CC(C)(C)c1ccc(OCc2ccc(C(=O)N/N=C/c3ccc(O)c(O)c3)cc2)cc1,?,-3,-64%,8%,16µM*
COc1ccc(CCNc2cc(N3CCN(C(=O)c4ccccc4F)CC3)ccc2[N+](=O)[O-])cc1OC,42%,-3,-28%,-8%,10µM*
COc1ccc(/C=C/C(=O)c2ccc(O)cc2O)cc1,0.04µM*,nt,nt,nt,?
O=C(CSc1n[nH]c(-c2ccccc2)n1)c1ccc(O)c(O)c1,-24%,11,-20%,-3%,-5%
COc1cc(/C=N/Nc2ccccn2)cc(OC)c1O,?,2,-32%,6%,?
Cc1ccc(S(=O)(=O)Oc2ccccc2/C=N/O)cc1,6%,-27,-24%,16%,8%
Cc1ccc(CS(=O)(=O)c2ncc(Cl)c(C(=O)Nc3ccc(OC(F)F)cc3)n2)cc1,-96%,2,-1%,-2%,?
SMILES,RORgamma inh,Giardia killer,Integrin act MD,ERG Ets-DNA blk,Gal4-VP16 FLuc
Cc1c(Cc2ccccc2)sc(NC(=O)C(C)(C)C)c1C(N)=O,?,4,22%,6%,-12%
COc1ccc2cc(C(=O)C3CCCN(Cc4ccccn4)C3)ccc2c1 (centres undefined),3.2µM*,13,-23%,4%,?
COc1ccc(OCCOC(=O)c2nc3nccc(C)n3n2)cc1,17%,1,4%,9%,-2%
O=C(On1c(-c2ccccc2)nc2ccccc2c1=O)c1ccco1,11µM*,3,-9%,nt,?
O=C(O)c1ccc(/C=C/c2ccc3cccc(O)c3n2)cc1,2.8µM*,-23,-28%,1%,0.56µM*
CS/C(N)=N/N=C/c1cc(C)ccc1O,0.32µM*,?,3%,5%,5µM*
Cc1ccc2nc(SCC(=O)N3CCOCC3)[nH]c2c1,-44%,6,18%,1%,?
COc1ccc(NC(=S)N(CCCN2CCN(C)CC2)Cc2cccs2)cc1,-11%,-1,-15%,2%,1%
